Measurements as given in article PMC5540273 (PLoS ONE, 2017).

What was measured:
Details in all cases: concentration: 1 μM, replicates: in singlicate; n = 1
SGK3 = system: SGK3
SGK = system: SGK
SIK2 = system: SIK2
SIK = system: SIK
SLK = system: SLK
SNARK = system: T1, SNARK
T1 construct: gene NUAK2

SNRK = system: SNRK
SRC = system: SRC
SRMS = system: SRMS
SRPK1 = system: SRPK1
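Note: KINOMEscan kinase panel screen.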

SMILES | %Inh (SGK3) | %Inh (SGK) | %Inh (SIK2) | %Inh (SIK) | %Inh (SLK) | %Inh (SNARK) | %Inh (SNRK) | %Inh (SRC) | %Inh (SRMS) | %Inh (SRPK1)
Cc1ccccc1Cn1ccn2c(=O)cc(N3CCOCC3)nc12 [GSK2269905] | 2% | 0% | 0% | 0% | 20% | 0% | 0% | 0% | 0% | 24%
COc1cccc(NC(=O)Nc2ccc(C)c(-c3ccc(C(=O)Nc4ccncc4)cc3)c2)c1 [GSK1398474] | 11% | 0% | 0% | 10% | 7% | 13% | 3% | 31% | 0% | 31%
Cc1nccc(-c2c(-c3ccc(F)cc3)ncn2CCCN2CCOCC2)n1.Cl [SB-282975] | 39% | 27% | 0% | 27% | 32% | 42% | 2% | 26% | 0% | 19%
Fc1ccc(-c2nc[nH]c2-c2ccncc2)cc1 [SB-217360] | 7% | 0% | 0% | 0% | 32% | 0% | 0% | 0% | 34% | 0%
CNc1nc(-c2ccc3c(N)n[nH]c3c2)cc(N2C[C@@H](C(=O)Nc3ccccc3)CC[C@H]2C)n1 [GSK2298859] | 1% | 0% | 0% | 4% | 19% | 8% | 0% | 2% | 0% | 33%
CNCc1ccc2nc(NC(=O)c3ccc(C(C)(C)C)cc3)cn2c1 | 31% | 2% | 4% | 3% | 0% | 34% | 20% | 3% | 0% | 33%
CNc1nc(-c2ccc3c(N)n[nH]c3c2)cc(N2C[C@@H](C(=O)NC3CCCCC3)OC[C@H]2C)n1 [GSK2375584] | 20% | 0% | 0% | 0% | 24% | 30% | 2% | 0% | 0% | 4%
Nc1nccc(-c2c(-c3ccc(F)cc3)ncn2C2CCN(Cc3ccccc3)CC2)n1 [SB-219980] | 28% | 2% | 24% | 6% | 0% | 38% | 0% | 0% | 11% | 0%
O=C(Nc1n[nH]c2nc(-c3cccs3)c(Br)cc12)C1CCCC1 [SB-743341] | 40% | 0% | 0% | 17% | 38% | 34% | 19% | 7% | 0% | 0%
Nc1ncnc2occ(-c3ccc4c(c3)CCN4C(=O)Cc3cc(F)ccc3F)c12 [GSK2645446] | 1% | 0% | 0% | 0% | 5% | 7% | 0% | 0% | 0% | 16%
COc1ccc(Nc2nccc(N3CCC(NC(=O)C(C)c4ccc(Cl)cc4)C3)n2)cc1 (stereo not drawn) [GSK1379735] | 0% | 10% | 13% | 0% | 33% | 0% | 48% | 0% | 2% | 39%
COC(=O)c1cccc(NC(=O)NC2CCN(c3ccnc(Nc4ccc(OC)cc4)n3)C2)c1 (stereo not drawn) [GSK1379746] | 0% | 9% | 0% | 0% | 7% | 0% | 0% | 0% | 0% | 0%
CSc1ccc(-c2nc3n(c2-c2ccncc2)CCC3)cc1 [SKF-105561] | 6% | 0% | 0% | 0% | 7% | 0% | 18% | 0% | 13% | 2%
CCn1c(-c2c(N)noc2C)nc2cnccc21 [SB-737856] | 0% | 0% | 0% | 0% | 4% | 0% | 0% | 0% | 0% | 0%
COC(=O)c1cccc(NC(=O)NC2CCN(c3ccnc(Nc4ccc(F)cc4)n3)C2)c1 (stereo not drawn) [GSK1379725] | 0% | 0% | 0% | 2% | 0% | 0% | 0% | 0% | 0% | 23%
COc1ccc(Nc2nccc(N3CCC(NC(=O)C(C)c4ccc(Cl)cc4)CC3)n2)cc1 (stereo not drawn) [GSK1379812] | 0% | 0% | 0% | 54% | 28% | 0% | 0% | 10% | 0% | 10%
COc1ccc(Nc2nccc(-c3ccc(NC(=O)c4cc5cc(F)ccc5[nH]4)cc3)n2)cc1 [GSK1229496] | 1% | 0% | 0% | 0% | 0% | 0% | 0% | 0% | 7% | 10%
COc1ccc(Nc2nccc(NCCNC(=O)Nc3cc(C)ccc3C)n2)cc1 [GSK1379899] | 0% | 0% | 0% | 0% | 27% | 0% | 0% | 0% | 0% | 34%
Cc1ccc(NC(=O)c2ccc(Cl)cc2)cc1-c1ccc(C(=O)Nc2ccncc2)cc1 [GSK1398467] | 0% | 0% | 0% | 0% | 19% | 0% | 0% | 0% | 0% | 13%
Cc1ccccc1-c1cc(-c2c[nH]nc2-c2ccccn2)ccn1 [GW680061] | 0% | 0% | 0% | 0% | 0% | 1% | 0% | 0% | 0% | 0%
Cl.Cl.Cl.N#Cc1ccc(CCNc2nccc(-c3cccc(CN4CCNCC4)c3)n2)cc1 [GSK2137462] | 10% | 0% | 2% | 0% | 6% | 12% | 0% | 15% | 2% | 21%

SMILES | %Inh (SGK3) | %Inh (SGK) | %Inh (SIK2) | %Inh (SIK) | %Inh (SLK) | %Inh (SNARK) | %Inh (SNRK) | %Inh (SRC) | %Inh (SRMS) | %Inh (SRPK1)
Cc1ccc(NC(=O)Nc2ccccc2)cc1-c1ccc(C(=O)Nc2ccncc2)cc1 [GSK1398471] | 10% | 0% | 0% | 6% | 13% | 4% | 0% | 20% | 0% | 33%
Fc1ccc(-c2nn3cccc(F)c3c2-c2ccncc2)cc1 [GW475620] | 0% | 0% | 12% | 3% | 16% | 0% | 0% | 1% | 0% | 3%
Cc1c(Cn2c(C)c(C)n3c(=O)cc(N4CCOCC4)nc23)cccc1C(F)(F)F [GSK2328680] | 0% | 16% | 0% | 0% | 22% | 0% | 0% | 0% | 0% | 6%
COc1ccc(CSc2nnc(-c3ccc4ncsc4c3)o2)cc1C(F)(F)F | 0% | 2% | 0% | 11% | 15% | 0% | 0% | 3% | 0% | 10%
O=C1NC(=O)C(c2ccc(Cl)cc2)=C1Nc1cccc(Cl)c1 [SB-317651] | 0% | 0% | 0% | 0% | 14% | 0% | 0% | 2% | 0% | 0%
Nc1cccc(-c2ccc3c(N)n[nH]c3c2)n1 [GSK2192730] | 34% | 2% | 0% | 0% | 0% | 19% | 0% | 0% | 0% | 33%
Cc1ccc(NC(=O)Nc2ccccc2F)cc1-c1ccc(C(=O)Nc2ccncc2)cc1 [GSK1398477] | 0% | 0% | 22% | 15% | 34% | 0% | 0% | 27% | 0% | 52%
CNc1cc(-c2ccc3c(N)n[nH]c3c2)nc(N)n1 [GSK2224810] | 7% | 0% | 13% | 0% | 0% | 2% | 0% | 0% | 0% | 46%
Cn1cncc1C(=O)NC1CCN(c2ccnc(Nc3ccc(F)cc3)n2)C1 (stereo not drawn) [GSK1379717] | 0% | 14% | 0% | 0% | 0% | 0% | 0% | 0% | 0% | 100%
CC(C)c1cc(-c2ccc3c(N)n[nH]c3c2)nc(N)n1 [GSK2250882] | 4% | 0% | 0% | 0% | 14% | 0% | 0% | 0% | 8% | 60%
CCc1ccc(-c2ccc3c(c2)-c2n[nH]cc2S(=O)(=O)N3C)cc1 | 0% | 0% | 13% | 29% | 0% | 0% | 1% | 0% | 1% | 0%
O=c1cc(N2CCOCC2)nc2n(Cc3cccc(Cl)c3Cl)c3ccccc3n12 [GSK2299009] | 4% | 31% | 18% | 16% | 39% | 16% | 0% | 0% | 0% | 19%
Cc1ccc(-c2nc(Nc3ccncc3)c3ccccc3n2)s1 [GSK189015] | 47% | 5% | 16% | 0% | 9% | 74% | 3% | 13% | 3% | 38%
CCCCc1nn2ncccc2c1-c1ccnc(NC2CC2)n1 [GW684374] | 2% | 0% | 0% | 0% | 0% | 9% | 0% | 0% | 0% | 12%
COc1ccc2cc(-c3nc(-c4ccccc4C(C)C)[nH]c3-c3ccncc3)ccc2c1 [SB-660566] | 0% | 0% | 0% | 0% | 78% | 0% | 0% | 0% | 0% | 7%
COC(=O)C(Cc1ccccc1)NC(=O)NC1CCN(c2ccnc(Nc3ccc(F)cc3)n2)C1 (stereo not drawn) [GSK1379714] | 0% | 2% | 0% | 0% | 22% | 0% | 0% | 1% | 5% | 15%
c1ccc(-c2ccnc3[nH]ccc23)cc1 [SB-693578] | 10% | 18% | 25% | 0% | 6% | 48% | 0% | 0% | 0% | 0%
O=C(Nc1n[nH]c2cc(-c3ccsc3)ccc12)C1CC1 [SB-732932] | 26% | 6% | 0% | 4% | 0% | 29% | 15% | 0% | 13% | 45%
O=C(Nc1n[nH]c2nc(-c3ccco3)c(Br)cc12)C1CCN(Cc2ccccc2)C1.O=C(O)[C@H](O)[C@@H](O)C(=O)O (stereo not drawn) [SB-742034] | 24% | 18% | 9% | 52% | 8% | 11% | 0% | 0% | 17% | 28%
O=C1NC(=O)C(c2ccc(Cl)cc2)=C1Nc1ccc(O)cc1 [SB-340867] | 6% | 0% | 0% | 0% | 9% | 0% | 0% | 0% | 0% | 18%
COc1cccc(C2=C(Nc3cc(Cl)c(O)c(Cl)c3)C(=O)NC2=O)c1 [SB-390767] | 0% | 0% | 0% | 0% | 13% | 0% | 0% | 0% | 0% | 11%
